Data as given in PubChem BioAssay (NCATS).
Results filed as inconclusive are left out. Activity calls are given as the source filed them. Calls follow the shape of the dose curve; as a rule, active = well fitted inhibition curve with a large enough effect; inconclusive = small, poorly fitted or top-dose-only effect; inactive = flat fitted curve, though single readings scatter.

Target: Tyrosyl-DNA phosphodiesterase 1 (Homo sapiens) (UniProt Q9NUW8)
Experiment: Confirmation Assay for Inhibitors of Tyrosyl-DNA Phosphodiesterase (TDP1) (AID 489007); also: nearly all actives have a fitted effect of over 40% in size
Conditions: recombinant human TDP1 enzymatic activity, dose-response
Outline: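 Recombinant human Tdp1 (1 nM final), expressed in E. coli, preincubated 15 min with compound. Then 15 nM 5'-biotin/3'-phosphotyrosine-FITC DNA substrate added for 5 min at room temperature. AlphaScreen beads (10 ug/ml) added for 10 min; cleavage gives signal loss.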
Potency is read from the fitted curve at half-maximal effect.

Sequence of Tyrosyl-DNA phosphodiesterase 1 (Homo sapiens) (Q9NUW8 whole entry, looked up): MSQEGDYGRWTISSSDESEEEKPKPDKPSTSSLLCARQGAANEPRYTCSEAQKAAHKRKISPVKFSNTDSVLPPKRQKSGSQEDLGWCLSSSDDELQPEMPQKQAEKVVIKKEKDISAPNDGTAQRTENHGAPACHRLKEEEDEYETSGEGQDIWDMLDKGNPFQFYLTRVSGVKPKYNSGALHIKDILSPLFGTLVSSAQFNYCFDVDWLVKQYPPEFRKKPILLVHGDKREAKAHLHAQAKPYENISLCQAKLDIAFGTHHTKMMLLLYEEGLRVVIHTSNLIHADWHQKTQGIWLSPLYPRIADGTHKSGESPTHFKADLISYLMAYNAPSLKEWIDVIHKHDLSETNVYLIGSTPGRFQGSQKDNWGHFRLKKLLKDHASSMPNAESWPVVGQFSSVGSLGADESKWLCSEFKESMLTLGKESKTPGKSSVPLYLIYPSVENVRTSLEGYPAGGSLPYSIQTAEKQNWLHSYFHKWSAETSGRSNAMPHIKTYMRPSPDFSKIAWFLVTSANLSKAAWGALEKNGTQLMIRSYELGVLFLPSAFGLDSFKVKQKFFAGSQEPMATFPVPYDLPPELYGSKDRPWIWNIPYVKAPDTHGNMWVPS

Potency, active:
Cc1ccc(CSc2nnc(SCC(=O)N/N=C/c3c[nH]c4ccccc34)s2)cc1 5.62 µM
O=C(O)c1cccc(-n2cccc2/C=C2/NC(=O)N(c3ccc(Cl)cc3)C2=O)c1 1.62 µM
COc1ccc(/C=N/N=C2/NC(=O)C(CC(=O)O)S2)cc1OCc1ccc(Cl)cc1Cl (stereo unspecified) 39.8 µM
Cc1cc(C=O)c(C)n1-c1ccc(Cl)c(C(=O)O)c1 1.12 µM
O=C(NN1C(=O)C2CC=C(Cl)CC2C1=O)c1ccncc1 (stereo unspecified) 31.6 µM
Nc1ccc(N)c(C(=O)O)c1 0.199 µM
O=C1CN(C(=O)/C=C/c2ccco2)c2ccccc2N1 44.7 µM
COc1ccc(-n2cccc2/C=C2\C(=N)N3N=C(c4ccco4)SC3=NC2=O)cc1 14.1 µM
Cc1ccc(/C=C2/C(=O)c3ccc(C(=O)O)cc3C2=O)o1 14.1 µM
CN(C)c1nc(-c2ccccc2)c2cnn(Cc3ccccc3)c2n1 63.1 µM
O=C(O)CCCN1C(=O)/C(=C\c2ccco2)SC1=S 2.82 µM
Nc1ccc2c(c1Cl)C(=O)c1ccc(N)c(Cl)c1C2=O 3.55 µM
Cc1cccc(N2CCN(S(=O)(=O)c3ccc4[nH]c(=O)c(=O)[nH]c4c3)CC2C)c1 (stereo unspecified) 39.8 µM
O=C(N/N=C/c1ccc2c(c1)OCO2)c1cc2ccccc2o1 12.6 µM
O=C(O)c1cc(-c2ccc(/C=C3\NC(=O)N(c4ccccc4)C3=O)o2)ccc1Cl 7.08 µM
CC1(C)OC(=O)C(=Cc2ccc(-c3ccc(Cl)c(C(=O)O)c3)o2)C(=O)O1 14.1 µM
